# Kir21 inh = inhibitors of mouse Kir2.1 inward-rectifier potassium channel. Inward rectifier potassium channel 2 (Mus musculus), P35561. HEK293-Kir2.1, FluxOR thallium flux fluorescence; hits give low values. B-score at 10 µM. 310,000 compounds, 0.85% hits;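 active = fluorescence ratio B-score at or below minus 3 SD of library scores, with starting-brightness B-score within 2 SD, cut at about -4.2 in these data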;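 also: channel flux triggered by added potassium and thallium sulfate stimulus; B-score of peak minus minimum fluorescence over baseline after thallium stimulus; more negative B-score means stronger Kir2.1 block with less thallium influx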
# DNA FID counter = compounds displacing fluorescent DNA intercalator, primary screen, artefact control for HCV NS3 helicase inhibitor project, biochemical, FID fluorescence. DNA fluorescent intercalator displacement. inhibition, % at 7.9 µM. 290,000 compounds, 0.17% hits; in the data active = inhibition above about 37%;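 also: 0% = vehicle and 100% = reference compound; higher means more ethidium bromide displaced from hairpin DNA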
# PfM18AAP inh-1 = PfM18AAP inhibitors, malaria aminopeptidase, primary screen, biochemical, QFRET, recombinant enzyme | inhibition, % at 7.35 µM | H-Glu-NHMec fluorogenic cleavage | 290,000 compounds, 1.2% hits | AID 1822, 2009 | M18 aspartyl aminopeptidase (Plasmodium falciparum 3D7);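 active = inhibition above the campaign mean inhibition over all tested compounds plus 3 SD, cut at about 28% in these data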;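 also: 0% = plate median of test compound wells and 100% = 2 mM ZnCl2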
# Rce1 inhib = yeast Rce1p protease inhibitors, primary screen, biochemical, fluorescence, cell-free homogeneous; yeast membranes, quenched prenylated peptide cleavage fluorescence; calls only; 290,000 compounds, 0.27% hits; AID 2563, 2010;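 active = fall in fluorescence gain of 50% or more versus controls, with final raw signal at or below 3038400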;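 also: plate controls were neutral control wells for no effect and wells lacking membranes for full effect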
# Target sequence (Q03530 whole entry, looked up): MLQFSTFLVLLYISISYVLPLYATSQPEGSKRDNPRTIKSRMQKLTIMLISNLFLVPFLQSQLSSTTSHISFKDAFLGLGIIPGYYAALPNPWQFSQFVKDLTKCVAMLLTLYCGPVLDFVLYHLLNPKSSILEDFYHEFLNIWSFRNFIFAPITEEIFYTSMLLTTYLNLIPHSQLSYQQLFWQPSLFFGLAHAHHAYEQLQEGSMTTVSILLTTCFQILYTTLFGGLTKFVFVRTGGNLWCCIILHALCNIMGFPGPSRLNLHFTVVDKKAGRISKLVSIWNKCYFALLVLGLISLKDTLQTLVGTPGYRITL
# PfM18AAP inh-2 = PfM18AAP inhibitors, malaria aminopeptidase, confirmation, biochemical, QFRET, recombinant enzyme, triplicate | inhibition, % at 7.35 µM | 2,400 compounds, 28% hits | AID 2170, 2009 | H-Glu-NHMec fluorogenic cleavage | shares compounds with PfM18AAP inh-1;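 active = mean inhibition over replicate wells above the hit cutoff set for the earlier primary screen, cut at about 29% in these data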;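 also: 0% = median of test compound wells and 100% = 2 mM ZnCl2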
# CTSL1 confirm = cathepsin L1 inhibitors, retest, confirmation, counter-screen for PFM18AAP inhibitor project, biochemical, QFRET, triplicate. 2,400 tested, under 10 active. inhibition, % at 5.96 µM. purified cathepsin L1, Z-Leu-Arg-MCA fluorescence. AID 2178, 2009. shares compounds with PfM18AAP inh-1;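 active = average inhibition across replicates above the hit cutoff set in the earlier primary screen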;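 also: 0% = median of test compound wells and 100% = Z-Phe-Ala-diazomethylketone 1 µM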
# Target sequence (P07711 whole entry, looked up): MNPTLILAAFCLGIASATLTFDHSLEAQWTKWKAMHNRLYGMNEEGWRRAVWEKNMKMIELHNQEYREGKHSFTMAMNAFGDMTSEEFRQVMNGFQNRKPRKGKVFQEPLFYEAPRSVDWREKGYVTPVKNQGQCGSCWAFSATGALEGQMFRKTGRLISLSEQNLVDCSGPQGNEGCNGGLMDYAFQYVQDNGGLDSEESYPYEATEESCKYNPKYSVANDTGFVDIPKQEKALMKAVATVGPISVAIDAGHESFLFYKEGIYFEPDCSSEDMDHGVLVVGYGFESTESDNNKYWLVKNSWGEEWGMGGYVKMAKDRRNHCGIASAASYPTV
# * = called active by the depositor; i = inactive; . = no result shown. In the library only some 2.3% were active in any assay of this set; here they are far more common.
SMILES,Kir21 inh,DNA FID counter,PfM18AAP inh-1,Rce1 inhib,PfM18AAP inh-2,CTSL1 confirm
COc1ccc(/C=C2\CN(Cc3ccccc3)C/C(=C\c3ccc(OC)c(O)c3)C2=O)cc1O,-0.42,-17,45*,i,3,-1
CCOC(=O)c1c(C)[nH]c(C)c1C(=O)COC(=O)c1cc2ccccc2cc1OC,-2.8,-25,-8,i,.,.
O=C(CCC(=O)c1ccc(Oc2ccccc2)cc1)Nc1ccc(C(=O)O)cc1,2.2,-27,2,i,.,.
CCOC(=O)c1oc2c(O)c(O)ccc2c(=O)c1-c1nncn1-c1ccccc1,0,-5,46*,i,26,5
CC1(C)CC(=O)C(C(=S)Nc2ccccc2)=C(NC2CC(C)(C)NC(C)(C)C2)C1,-0.17,19,47*,i,-48,3
COc1ccc(CNc2n[nH]c(NCc3ccc(OC)c(OC)c3)n2)cc1OC,-0.5,-10,47*,i,2,-5
CN(C)c1ccc(/C=N/NC(=O)CNC(=O)/C=C/c2ccccc2)cc1,-0.24,-26,4,i,.,.
O=C(O)c1ccc(O)c(O)c1,-0.5,-3,79*,.,65*,-6
O=C(/C=C/c1ccc(O)c(O)c1)OC1C(O)CC(OC(=O)/C=C/c2ccc(O)c(O)c2)(C(=O)O)CC1O (configuration not stated),-0.01,0,76*,i,64*,6
O=C1c2ccc([N+](=O)[O-])cc2NC(c2ccco2)N1/N=C/c1ccco1 (configuration not stated),1.8,-3,40*,i,-10,0
CCOC(=O)c1cnc2ccccc2c1NCCO,0.95,1,2,i,.,.
CCOC(=O)CNC(=O)CSc1nc(N)cc(N)n1,-0.78,2,-8,i,.,.
NC(=O)c1c(NC(=O)c2cccnc2)sc2c1CCCCC2,0.73,-9,33*,i,-35,1
Cc1cc(C)n2nc(SCN3C(=O)c4ccccc4C3=O)nc2n1,-0.48,-6,77*,i,-42,3
C/C(=N\Nc1ccc2nncn2n1)c1cccs1,-0.6,-5,40*,i,-16,0
O=C1COc2ccc(C(=O)COC(=O)c3ncc(Cl)c(Cl)c3Cl)cc2N1,0.04,.,.,.,.,.
CCC(C)N(C(=O)CSc1nnc(NC(C)C)s1)C1CCS(=O)(=O)C1 (configuration not stated),0.93,.,.,i,.,.
C/C(=N\Nc1ccc(C(=O)O)cc1)c1ccc(S(=O)(=O)NCc2ccco2)cc1,0.13,-26,36*,i,1,2
CC(C)=NNc1nc2c(c(=O)[nH]c(=O)n2C)n1CCc1ccccc1,-0.98,-1,-1,i,.,.
COc1ccc(F)c(CN2CCC(n3nccc3NC(=O)C3CCOC3)CC2)c1 (configuration not stated),1.2,0,-2,i,.,.
Cc1cccc(-n2cc(-c3ccccc3)[nH]c2=S)c1,-0.28,-22,39*,i,13,4
CCN(CC(=O)Nc1ccccc1OC)C(=O)c1cc(S(=O)(=O)N2CCCCCC2)ccc1OC,0,.,.,i,.,.
Cc1cccc(N(C(=O)CCC(=O)Nc2cc(C)on2)C(C(=O)NC2CCCC2)c2ccccc2)c1 (configuration not stated),0.92,-52,5,i,.,.
O=C(c1ccc(Cl)cc1[N+](=O)[O-])N(Cc1ccccc1)Cc1ccccc1,-0.58,-7,-16,i,.,.
Oc1ccc(/C=N/Nc2nn3cnnc3c3ccccc23)cc1,-1.2,-11,33*,i,-58,2
SMILES,Kir21 inh,DNA FID counter,PfM18AAP inh-1,Rce1 inhib,PfM18AAP inh-2,CTSL1 confirm
Cc1cc2c(C)nc(N/N=C/c3ccc(F)cc3)nc2o1,0.59,-8,46*,i,-49,0
O=C(Cc1nnc(NC(=O)c2ccccc2)s1)N/N=C\c1ccc(O)c(O)c1,0.23,-8,57*,i,38*,0
CCCCCCNC(=O)CNC(=S)N(Cc1cccs1)C1CCCCC1,1,-37,2,i,.,.
CC(C)(C)Cc1nnc(NC(=O)CCc2ccccc2)s1,0.67,-28,-5,i,.,.
CCC(C)N(C(=O)c1csnn1)C(C(=O)NC1CCCC1)c1c(F)cccc1Cl (configuration not stated),-0.65,-33,2,i,.,.
COc1ccccc1N(CC(=O)N/N=C/c1ccc(C(=O)O)cc1)S(=O)(=O)c1ccc(C)cc1,0,-23,-2,i,.,.
O=C(COc1ccc(C(=S)N2CCOCC2)cc1Cl)Nc1ccccc1Cl,1.5,-9,42*,i,-19,1
CC(C)N1CCc2c(sc(NC(=O)c3ccc4ccccc4c3)c2C(N)=O)C1,-3.8,15,10,i,.,.
COc1ccccc1C(=O)NC(=O)COC(=O)c1cccc(NC(C)=O)c1,-0.21,-17,-14,i,.,.
C/C(=N\Nc1ccc(C(=O)O)cc1)c1ccc(Br)cc1,-0.17,-17,32*,i,-22,5
COc1ccc(-c2oc(NC(=O)CSc3ncn[nH]3)c(C#N)c2-c2ccc(OC)cc2)cc1,0.08,-5,73*,i,25,-3
O=C(COc1ccc(F)cc1)c1c(O)cc(O)cc1O,1,-6,33*,i,23,-1
O=C(NNC(=O)c1ccc[nH]1)Nc1cccc(C(F)(F)F)c1,-1.5,1,53*,i,22,-5
COc1ccc(C(=O)c2coc3ccc(O)c(CN4CCCC4)c23)cc1,-1.4,6,3,i,.,.
COc1cccc(OC)c1C(=O)NC(=S)N1CCCCC1c1cccnc1 (configuration not stated),-1.1,-14,6,i,.,.
Cc1cc(NS(=O)(=O)c2ccc(NC(=O)CCCOc3cccc(C)c3C)cc2)no1,-0.71,-60,3,i,.,.
Cc1[nH]c(=S)c(C#N)c(-c2ccco2)c1C(=O)N(C)C,0.15,-13,51*,i,29*,1
Cc1ccc(-n2c(N)c(C(N)=O)sc2=S)c(C)c1,-0.34,2,39*,i,8,5
Cc1cc(=O)[nH]c(N/N=C/c2ccccc2Cl)n1,-0.17,-4,12,i,.,.
O=c1nc(N/N=C/c2c[nH]c3ccccc23)cn[nH]1,0.03,3,40*,.,1,-3
CC(Oc1cccc(Cl)c1)C(=O)N(C)CC(=O)Nc1ccc(N2CCOCC2)cc1 (configuration not stated),0.98,.,.,i,.,.
O=C(O)c1ccc(Cn2cc(/C=C\[N+](=O)[O-])c3ccccc32)o1,0.57,-10,39*,i,-29,-4
OC(Cn1cnnc1)c1ccccc1 (configuration not stated),-0.01,6,79*,i,76*,-3
O=C(CSc1ccc(-c2ccccn2)nn1)Nc1ccc(F)c(F)c1,0.39,-8,15,i,.,.
CCc1ccc(-c2cc(C)no2)cc1S(=O)(=O)NCc1ccc(OC)c(OC)c1,0.46,-36,-2,i,.,.
Cc1ccc(-n2sc3ccccc3c2=O)cc1,-1.6,-6,66*,i,76*,6
CCCC[n+]1c2ccccc2cc2ccccc21,-5.9,38*,38*,i,16,-2
CCOC(=O)c1ccc(OCCOc2cccc(C)c2)cc1,-0.2,-23,0,i,.,.

# Source: PubChem (several laboratories)
